Laboratory results reported in PubChem BioAssay AID2677 (National Center for Advancing Translational Sciences (NCATS), 2010).
The list shows a part of the results. Inconclusive results are not listed. Active and inactive are the calls of the source. Calls come from the whole dose curve; as a rule, active = well fitted inhibition curve with a large enough effect; inconclusive = small, poorly fitted or top-dose-only effect; inactive = no such curve, though single readings can be large or run the other way.

Biological target: Lysine-specific demethylase 4E (Homo sapiens) (UniProt B2RXH2)
Assay: Confirmation qHTS Assay for Inhibitors of Human Jumonji Domain Containing 2E (JMJD2E)
Settings: Recombinant JMJD2E, FDH-coupled NADH fluorescence (FDH is formaldehyde dehydrogenase)
Excerpt: The fine interplay among methylation states of several lysine residues on the tails of histone proteins is a major determinant of the transcriptional state of the associated DNA coding regions and is commonly referred to as the histone code. Histone lysine demethylases catalyze the removal of methyl groups from methylated lysine sidechains on histones H3 and H4, thus antagonizing the reactions catalyzed by histone lysine methyltransferases. […] In search for novel inhibitors of JMJD2E demethylase, a member of the largest set of histone demethylases belonging to the Fe(II) and 2-oxoglutarate oxygenase (2OG) superfamily, we performed a quantitative high-throughput screen (Inglese 2006) by using an assay which utilizes a trimethylated peptide substrate corresponding to a fragment of histone H3 (sequence ARKme3STGGK) with detection of the formaldehyde co-product in real time by a formaldehyde dehydrogenase (FDH) coupled reaction. FDH catalyzes oxidation of formaldehyde to formic acid with the concomitant reduction of the non-fluorescent beta-nicotinamide adenine dinucleotide hydrate (NAD+) cofactor to the fluorescent NADH co-product. References: Inglese, J., Auld, D., Jadhav, A., Johnson, R., Simeonov, A., Yasgar, A., Zheng, W. and Austin, C. Proc Natl Acad Sci USA 2006, 103, 11473-11478. N. R. Rose, S. S. Ng, J. Mecinovic, B. M. Lienard, S. H. Bello, Z. Sun, M. A. McDonough, U. Oppermann and C. J. Schofield, J Med Chem, 2008, 51, 7053-7056. Sakurai, M., Rose, N., Schultz, L., Quinn, A., Jadhav, A., Ng, S., Oppermann, U., Schofield, C.J. and Simeonov, A. Mol BioSystems 2009, in press. S. Michael, D. Auld, C. Klumpp, A. Jadhav, W. Zheng, N. Thorne, C. Austin, J. Inglese and A. Simeonov, Assay Drug Dev Technol, 2008, 6, 637-657. Assay Provider: Structural Genomics Consortium [SGC] Screening Center PI: Austin, C.P. Screening Center: NIH Chemical Genomics Center [NCGC]
Reagents and Controls: Ferrous ammonium sulfate, (+)-sodium L-ascorbate, beta-nicotinamide adenine dinucleotide hydrate (NAD+), Tween-20, formaldehyde dehydrogenase from P. putida (FDH), and disodium 2-oxoglutarate were from Sigma (St. Louis, MO). Black solid-bottom 384-well or 1,536-well assay plates were from Greiner Bio-One (Monroe, NC). Enzyme was supplied by Prof. Udo Oppermann, SGC-Oxford. […] The trimethylated histone peptide substrate ARK(me3)STGGK was synthesized and HPLC-purified by the Tufts University Core Facility (Boston, MA). Substrate solution (Sakurai 2009) contained 50 uM ARK(me3)STGGK, 0.00025 U/uL FDH, 50 uM 2-oxoglutarate, 250 uM NAD+, 1 mM ascorbate, and 10 uM ferrous ammonium sulfate. Controls and plate map: Buffer (150 mM HEPES pH 7.5 containing 0.01% Tween-20) in columns 3 and 4 as negative control (no enzyme) and 100 nM JMJD2E final concentration in columns 1,2, and 5-48. Assay Steps: Enzyme and buffer solutions (3 uL) were dispensed into a 1,536-well Greiner black solid-bottom assay plate. The library compounds (23 nL) were transferred using a Kalypsys pintool equipped with 1,536-pin array. The plate was incubated at room temperature (15 min), and then a 1 uL aliquot of substrate solution was added to initiate the reaction. The plate was transferred to ViewLux imager where an initial reading using standard UV optics (Ex 340 nm, Em 450 nm) was obtained. The plate was then removed from the reader, incubated for 30 minutes at room temperature, and returned to the reader for a second fluorescence reading. A fully automated robotic screening system (Kalypsys Inc, San diego, CA) was used to perform the above steps as described previously (Michael 2008). Compound plates containing DMSO as a vehicle-only control were included at regular interval throughout the screen to monitor any systematic trend in the assay signal associated with reagent dispenser variation or decreases in enzyme specific activity. For activity calculations, percent values were computed as the difference in fluorescence intensity between last and first time points. […]

Sequence of Lysine-specific demethylase 4E (Homo sapiens) (B2RXH2 1-337 limits assumed): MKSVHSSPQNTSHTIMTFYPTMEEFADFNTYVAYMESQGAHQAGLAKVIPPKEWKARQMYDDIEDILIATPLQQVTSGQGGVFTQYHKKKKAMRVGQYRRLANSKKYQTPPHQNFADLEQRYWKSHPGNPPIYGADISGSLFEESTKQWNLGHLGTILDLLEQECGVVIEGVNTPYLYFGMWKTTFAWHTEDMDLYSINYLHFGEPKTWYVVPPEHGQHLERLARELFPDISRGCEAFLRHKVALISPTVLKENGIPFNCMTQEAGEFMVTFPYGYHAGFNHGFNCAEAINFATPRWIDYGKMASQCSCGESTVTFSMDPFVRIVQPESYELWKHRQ

| SMILES | Potency |
| --- | --- |
| Cc1ccc(N2C(=O)CC(Sc3ncn[nH]3)C2=O)cc1 (stereo unspecified) | 5.01 µM (active) |
| Oc1c(CN2CCCC2)cc(COCc2ccccc2)c2cccnc12 | 5.01 µM (active) |
| Oc1cccc2cc(-c3ccncc3)cnc12 | 18.2 µM (active) |
| Oc1ccc(/C=C/c2c(F)cccc2F)c2cccnc12 | 9.13 µM (active) |
| Nc1ccc(Nc2cc(O)c3ncccc3c2)cc1 | 28.2 µM (active) |
| O=C1CC(Sc2ncn[nH]2)C(=O)N1c1ccccc1 (stereo unspecified) | 7.08 µM (active) |
